# Source: PubChem (National Center for Advancing Translational Sciences (NCATS))
# In the library only some 2.4% were active in any assay of this set; here they are far more common.
# TRHR PAM: allosteric enhancers of human TRH receptor; TRHR cells, fluo-8 calcium fluorescence, EC20 TRH enhancement; enhancement, % at 2 µM; actives 0.66% (n = 360,000); AID 493056; in the data active = enhancement above about 30%; also: 0% is about no effect
#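 Enhancer read-out: after compound pinning and an initial kinetic agonist-mode read, an EC20 of TRH (10 nM final) was injected and fluo-8 calcium signal (Ex 480/Em 530) followed at 1 s/cycle for 100 cycles in TRHR-expressing cells.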
# PTHR1 agonist: activates the human parathyroid hormone receptor PTHR1; Q03431; HEK293 GP2 PTHR1 cells, GloSensor cAMP luminescence, 1 h; Potency, µM (titrated, usually from 115 µM), for the others: at the highest dose activation, most hits filed as activators; actives 0.075% (n = 410,000); AID 743266; also: potency is read from the fitted curve at half-maximal effect; nearly all actives have a fitted effect of over 55% in size
# Target sequence (Q03431 whole entry, looked up): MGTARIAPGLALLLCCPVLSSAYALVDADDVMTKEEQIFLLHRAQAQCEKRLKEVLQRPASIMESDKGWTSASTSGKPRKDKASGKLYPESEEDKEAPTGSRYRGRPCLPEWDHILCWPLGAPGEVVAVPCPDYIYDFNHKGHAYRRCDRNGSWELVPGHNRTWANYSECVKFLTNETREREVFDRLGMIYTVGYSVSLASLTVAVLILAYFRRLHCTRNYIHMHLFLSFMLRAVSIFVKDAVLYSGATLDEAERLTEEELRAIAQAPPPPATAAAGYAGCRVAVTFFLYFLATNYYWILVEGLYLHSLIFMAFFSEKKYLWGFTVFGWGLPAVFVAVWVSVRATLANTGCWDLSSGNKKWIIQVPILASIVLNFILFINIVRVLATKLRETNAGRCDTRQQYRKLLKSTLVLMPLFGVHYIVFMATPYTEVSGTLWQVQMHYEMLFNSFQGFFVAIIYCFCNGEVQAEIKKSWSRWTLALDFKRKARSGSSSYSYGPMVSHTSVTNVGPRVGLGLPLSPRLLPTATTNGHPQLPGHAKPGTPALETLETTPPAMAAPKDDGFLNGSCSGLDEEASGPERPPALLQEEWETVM
#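 HEK-293-derived GP2 cells expressing PTHR1 and a GloSensor cAMP reporter, 3,000/well, plated overnight, given luciferin plus IBMX (each 0.5 mM as added) for 1 h at 37 °C, then compound for 1 h at 37 °C. Luminescence was read after 15 min at room temperature.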
# TRHR agonist: agonists of human TRH receptor; P34981; TRHR cells, calcium flux fluo-8, FDSS agonist mode; activation, % at 2 µM; actives 0.18% (n = 360,000); AID 493084; in the data active = activation above about 30%; also: 0% is about no effect
#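 Fluo-8-loaded TRHR cells; 10 s baseline, compound added, kinetic Ca2+ fluorescence read 1/s, agonist mode.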
# GLP1R ag: activates the human GLP-1 receptor; P43220; HEK293 GLP-1R CRE-luciferase, luminescence, 4-6 h; cells express a hypersensitive GLP-1R form; Potency, µM (series often up to 45.6 µM), without a hit: at the top dose activation, usual class: activators; actives 0.007% (n = 380,000); also: potency is read from the fitted curve at half-maximal effect; % of control where 0% means no effect
# HEK293 tox: cytotoxic in the GLP-1 receptor inverse agonist counter-screen; HEK293 cAMP-luciferase reporter cells, luminescence, 24 h; Potency, µM (titrated, usually from 38.3 µM), for the others: at the highest dose activity change, negative = inhibition, actives largely listed as inhibitors; actives 0.13% (n = 410,000); AID 624418;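 also: loss of luciferase light is scored as toxicity; potency is read from the fitted curve at half-maximal effect; % is scaled to controls: 0 for no effect and ±100 for the full control effect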
#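 Here, cytotoxicity is scored as loss of luminescence. The MLSMR collection was tested on cells seeded in medium containing 10% Nu serum, with a 24 hr compound exposure preceded by 12 hours of culture.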
# GLP-1R inv ag: inverse agonists of human GLP-1 receptor; P43220; Potency, µM (series often up to 38.3 µM), for the others: at the highest dose activity change, negative = inhibition, most hits filed as inhibitors; actives 1.6% (n = 410,000); HEK293 GLP-1R CRE-luciferase, luminescence, 24 h; GLP-1R form is constitutively active; also: potency is read from the fitted curve at half-maximal effect; % is scaled to controls: 0 for no effect and ±100 for the full control effect; nearly all actives have a fitted effect of over 55% in size
#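 Assay principle: reduced luminescence from a cAMP-responsive reporter in HEK293 cells co-expressing a constitutively active GLP-1R. Conditions: 24 hr compound incubation, 37 deg C, 5% CO2.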
# An asterisk follows results filed as active; i = inactive; ? = inconclusive; . = no result shown; [ ] = remark or other dose. Unless noted, calls follow the shape of the dose curve; as a rule, active = well fitted curve in the direction sought with a large enough effect; inconclusive = small, poorly fitted or top-dose-only effect, or another doubt; inactive = no such curve, though single readings can be large; an effect the other way counts as inactive or inconclusive.
SMILES,TRHR PAM,PTHR1 agonist,TRHR agonist,GLP1R ag,HEK293 tox,GLP-1R inv ag
COCCN(C(=O)c1snc(C(N)=O)c1N)C(C(=O)NC1CCCCC1)c1ccc(N(C)C)cc1 (configuration not stated),-2.8,?,-0.7,-4.7%,-0.7%,30.2%
Cc1cccc(/C=C2\Sc3ccc(C(=O)N4CCOCC4)cc3N(C)C2=O)c1,0.4,-10.9%,-0.5,8.1%,-5.5%,?
COc1ccc(C(=O)Nc2nnc(C)s2)cc1S(=O)(=O)N1CCOCC1,2.9,-22.2%,-2.9,-7.0%,0.9%,11.4%
COC(=O)c1cn(C(=O)c2ccccc2Cl)c2ccccc12,0.5,-12.3%,0.1,6.9%,?,?
CCN(CCNC(=O)C1CCN(S(=O)(=O)c2cccc3cccnc23)CC1)c1ccccc1,36.6*,-0.7%,-1.7,-0.9%,-1.4%,?
Cc1ccc(Cl)cc1N1CCN(CCCNC(=O)c2nnc(Cc3cccc(Cl)c3)o2)CC1,1.9,-8.3%,1.9,.,-21.3%,-74.8%
Cc1nc(SCC(=O)N2CCCC2=O)c2c(C)c(C)sc2n1,.,i,.,-6.2%,5.5%,-5.7%
C[C@H]1CN([C@@H](C)CO)S(=O)(=O)c2ccc(C3=CCCC3)cc2O[C@@H]1CN(C)C(=O)C1CCCCC1,.,-25.9%,.,-1.7%,-22.6%,?
c1ccc(CCNc2ncnc3scc(C4COc5ccccc5O4)c23)cc1 (configuration not stated),-5.7,?,2.1,-12.8%,?,7.94µM*
COc1ccc(OC)c(S(=O)(=O)N2CCC(C(=O)N3CCN(Cc4ccccc4)CC3)CC2)c1,3.2,-13.9%[57.5 µM],-0.3,3.7%,2.5%,-11.3%
CCc1nc2ccc(C(=O)Nc3ccc4c(c3)OCC(=O)N4)cn2c1N(CC)CCOC,.,-1.8%,.,22.0%,2.8%,14.8%
Cc1ccc(S(=O)(=O)N(Cc2ccccc2)Cc2ccco2)cc1,-1.4,i,3.2,-7.8%,15.1%,11.2µM*
CC1Cc2ccccc2N1C(=S)NC(=O)c1cccc(Br)c1 (configuration not stated),1.5,i,-0.3,5.4%,?,?
Cc1noc(C)c1CCC(=O)NC1CCCN(Cc2ccc(CC(C)C)cc2)C1 (configuration not stated),-5.3,-31.2%,0.9,-3.7%,-17.3%,10µM*
CCOc1ccc(CCNC(c2cccc(Cl)c2)c2nnc(-c3ccccc3)o2)cc1OCC (configuration not stated),-3.6,-22.4%,2.3,.,-8.7%,?
CC(C)(C)C(=O)NCC(c1ccc2c(c1)OCO2)N1CCOCC1 (configuration not stated),-3.5,i,0.3,.,1.2%,9.6%
CCOC(=O)c1c(-c2ccccc2)oc2ccc(NS(=O)(=O)c3cc(C)c(C)cc3C)cc12,3.8,i,-0.5,.,8.2%,4.47µM*
Nc1nc(COc2ccc(Cl)cc2)cs1,38.2*,-8.7%,-0.4,19.4%,-27.2%,-23.8%
O=C(NCCCN1CCOCC1)c1ccc2c(c1)N(Cc1ccc(F)cc1)CCS2,-5.3,i,-0.4,-0.2%,-3.3%,2.24µM*
c1ccc(OCCOCCN2CCN(C(c3ccccc3)c3ccccc3)CC2)cc1,-1.7,-64.9%,0.5,-17.9%,?,7.08µM*
CN(C(=O)c1cccc(NC(=O)Cc2ccc(NC(=O)C3CCCN(C(=O)C4CCC4)C3)cc2)c1)C1CCCC1 (configuration not stated),.,-73.9%,.,9.2%,2.2%,-8.8%
CCOc1ccc(S(=O)(=O)N2CCCCC2)c2ccccc12,4.5,-9.2%[57.5 µM],0.2,0.4%,0.6%,10µM*
COc1cc(C=O)ccc1OCCCOc1ccccc1C(=O)O,3.9,-24.1%[57.5 µM],-0.1,-3.6%,20.9%,2.24µM*
O=C(Nc1cc(Cl)cc(Cl)c1)c1cc(S(=O)(=O)NC2CCCC2)ccc1F,1.5,-9.7%,0.4,.,?,?
CCC(CC)NC(=O)CON=C1c2ccccc2-c2ccccc21,6.2,-8.5%,-1.4,14.1%,5.5%,8.91µM*
SMILES,TRHR PAM,PTHR1 agonist,TRHR agonist,GLP1R ag,HEK293 tox,GLP-1R inv ag
O=C1C=CC(=O)N1CCNc1ncc(C(F)(F)F)cc1Cl,-8.2,-29.5%,2.5,5.9%,?,11.2µM*
CCN1CCN(C(=O)c2ccc(-c3nc4ccccc4s3)s2)CC1,-0.4,-51.5%,0.0,20.1%,11.6%,?
Fc1ccc(C2=CC(c3ccc(Br)o3)n3ncnc3N2)cc1 (configuration not stated),-1.5,i,3.6,-1.6%,i,0.1%
Cc1ccc(C(C)C)cc1OCC(=O)NC1CCCCCCC1,-2.2,-38.4%,-0.3,1.6%,29.0%,11.2µM*
CCN(C(=O)CSc1nc2ccccc2nc1Cc1cccc(OC)c1)c1cccc(C)c1,-3.5,-29.1%,1.8,.,-4.1%,11.2µM*
O=c1c2cccnc2[nH]c(=S)n1Cc1ccccc1,31.7*,i,0.2,-0.2%,5.6%,11.5%
CC(=O)c1cccc(NC(=O)c2cc(-c3ccc(C)cc3)on2)c1,2.3,i,1.4,-4.0%,-2.6%,7.0%
Cc1cc(-c2ccc(C(C)C)c(S(=O)(=O)NCc3ccco3)c2)on1,7.1,-0.1%,-0.8,20.5%,-4.9%,?
C(=C\c1ccc2ccccc2n1)/c1ccccc1,-4.2,?,0.9,-2.3%,-15.1%,10µM*
CCOC(=O)c1sc2nc(C)nc(SCC(=O)N(CC)C3CCS(=O)(=O)C3)c2c1C (configuration not stated),2.7,-62.7%,1.8,0.4%,9.3%,25.5%
Cc1cc(C)c(S(=O)(=O)N2CCN(C(=O)c3ccc(-n4nc(C)c(Cl)c4C)cc3)CC2)c(C)c1,.,-10.6%,.,1.2%,6.8%,7.08µM*
COc1cc(NC(=O)c2ccc(S(=O)(=O)N(C)c3ccccc3OC)cc2)cc(OC)c1,.,i,.,2.8%,-9.0%,7.94µM*
CCCCN(C(=O)c1cccs1)C1CCS(=O)(=O)C1 (configuration not stated),0.3,-15.9%,-0.1,-3.8%,-7.5%,-8.7%
CCNC(=S)N/N=C1\CCCCc2ccccc21,11.8,i,0.0,8.1%,3.98µM*,3.55µM*
COc1cccc(COC(=O)Nc2ccccc2F)c1,-3.9,-5.8%,-1.8,21.4%,-1.9%,?
CCN1CCSc2ccc(C(=O)NCc3ccccc3Br)cc21,-3.5,-31.7%,-0.4,1.5%,7.1%,10µM*
Cc1ccc(CCC(=O)Nc2ccc(CC(=O)O)cc2)o1,-2.4,i,0.4,-7.7%,-0.9%,-6.8%
